The results in this text go back to paper PMC5540273 (PLoS ONE, 2017).
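Further: KINOMEscan kinase panel screen.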

One experiment has as its system T1, LOK.
T1 construct: gene STK10
The note with it: concentration: 1 μM, replicates: in singlicate; n = 1.
Regarding `Cc1cccc(NC(=O)Nc2ccc(Oc3ncnc4ccn(C)c34)cc2)c1`, the “%Inh” value came out at 86%.

As to `CNC(=O)c1ccccc1Nc1nc(Nc2ccc(N3CCOCC3)cc2)ncc1Cl.Cl` [GSK1576028], the “%Inh” value was 96.4%.

As for `COc1cc2c(cc1OCCN1CCNCC1)ncc1c3ccc(C#N)cc3[nH]c21`, the “%Inh” value amounted to 42%.

Turning to `Cc1occc1-c1ncc(OC[C@@H](N)Cc2c[nH]c3ccccc23)cc1-c1ccc2[nH]nc(C)c2c1.O=C(O)C(F)(F)F` [GSK682037], the “%Inh” value was 85%.

The subject of the next experiment is LRRK2. The note with it: concentration: 1 μM, replicates: in singlicate; n = 1.
With `Nc1n[nH]c2cnc(-c3ccccc3)cc12` [SB-642124], the “%Inh” value is reported as 12%.

Turning to `COc1cccc(C2=C(Nc3ccc(Cl)c(C(=O)O)c3)C(=O)NC2=O)c1` [SB-390769], the “%Inh” value stood at 0%.

For `Cn1cc(-c2ccc3c(c2)CCN3C(=O)Cc2cccc(Cl)c2)c2c(N)ncnc21` [GSK2606590], the “%Inh” value is on record as 29%.

In the case of `COc1cccc(-c2ccc3c(NC(=O)C4CC4)n[nH]c3n2)c1` [SB-710903], the “%Inh” value is recorded as 0%.

As for `Cc1ccc(C(=O)N2CC[C@@H](O)C2)cc1-n1c(C)cc(OCc2ccc(F)cc2F)c(Br)c1=O`, the “%Inh” value is recorded as 0%.

Consider `O=c1[nH]cc(-c2ccc(N3CCOCC3)cc2)c2sc(-c3cn[nH]c3)cc12` [GSK2276055], for which the “%Inh” value stood at 0%.

As for `COc1cc(Nc2ncc3c(C)nc(-c4cc5ccccc5[nH]4)n3n2)cc(OC)c1OC` [GW869516], the “%Inh” value amounted to 0%.

Take `O=C(Nc1cccc(-c2nn3ccccc3c2-c2ccnc(Nc3cccc(F)c3)n2)c1)c1c(F)ccc(F)c1Cl` [GSK357952]: the “%Inh” value was 32%.

Turning to `CSc1cccc2c(-c3ccncn3)c(-c3ccc(F)cc3)nn12` [GW514786], the “%Inh” value is 34%.

For the compound `COc1cc(Nc2nccc(-c3c(-c4cccc(NC(=O)c5c(F)cccc5F)c4)nn4ncccc34)n2)cc(OC)c1OC` [GSK327238], the “%Inh” value was 0%.

For the compound `Cc1ccc(S(=O)(=O)Nc2ccc(Nc3nccc(Nc4cccc5[nH]ncc45)n3)cc2)cc1` [GSK581271], the “%Inh” value stood at 23%.

Take `O=C(Nc1cccc(-c2nn3ncccc3c2-c2ccnc(Nc3ccccc3)n2)c1)c1c(F)cccc1F` [GSK198271]: the “%Inh” value was determined as 0%.

For `Cl.c1ccc(-c2ccc3c(Nc4ccc5[nH]ncc5c4)ccnc3c2)nc1` [GW440137], the “%Inh” value was determined as 0%.

For `CN(C)S(=O)(=O)c1cc(-c2ccc3nccc(-c4cccc(S(N)(=O)=O)c4)c3c2)cnc1N` [GSK1669921], the “%Inh” value turned out to be 27%.

Take `COc1ccc(CNC(=O)NC2CCN(c3ccnc(Nc4ccc(F)cc4)n3)CC2)cc1` [GSK1379788]: the “%Inh” value turned out to be 0%.

Turning to `Cl.Cl.NCC(C(=O)Nc1cc(Br)c(-c2ccnc3[nH]ccc23)s1)c1ccccc1` (centres unmarked) [GSK1269851], the “%Inh” value was 20%.

For `CCS(=O)(=O)c1ccc(OC)c(Nc2nccc(-c3c(-c4cccc(NC(=O)c5c(F)cccc5F)c4)nn4ncccc34)n2)c1` [GSK326180], the “%Inh” value is listed as 0%.

For the compound `Fc1ccc(-c2ncn(C3CCNCC3)c2-c2ccnc(Oc3ccc(-c4ccccc4)cc3)n2)cc1` [SB-245391], the “%Inh” value is on record as 0%.

Turning to `CN(c1ccc(NC(=O)Nc2cc(C(F)(F)F)ccc2F)cc1)c1ccnc(Nc2ccc(S(N)(=O)=O)cc2)n1` [GW809893], the “%Inh” value amounted to 72%.

Turning to `Cc1ccc(F)c(C(=O)Nc2cccc(-c3nn4ccccc4c3-c3ccnc(Nc4cccc(F)c4)n3)c2)c1F` [GSK361061], the “%Inh” value was 6%.

In the case of `CC(C)(C)c1ccc2nccc(Nc3cccc(O)c3)c2c1` [GW856795], the “%Inh” value is listed as 36%.

As for `O=C(Nc1n[nH]c2cc(-c3ccoc3)ccc12)C1CC1` [SB-738481], the “%Inh” value is given as 0%.

With `CCn1c(-c2nonc2N)nc2c(C#CC(C)(C)O)nc(OC[C@H](N)c3ccccc3)cc21` [GSK943949], the “%Inh” value is on record as 14%.

In the case of `Cl.c1ccc(-c2ccc3c(Nc4ccc5[nH]ccc5c4)ccnc3c2)nc1` [GW440138], the “%Inh” value turned out to be 0%.

For the compound `Cn1cc(-c2[nH]c3cc(NC(=O)[C@H](N)C4CCCCC4)cc4c3c2C=NNC4=O)cn1`, the “%Inh” value is on record as 56%.

In the case of `C[C@@H]1CC[C@@H](C(=O)Nc2ccccc2)CN1c1cc(-c2ccc3c(N)n[nH]c3c2)nc(N)n1` [GSK2286062], the “%Inh” value was found to be 0%.

Regarding `Nc1ncc(-c2cccnc2)c2scc(-c3ccc4c(c3)CCN4C(=O)Cc3ccccc3)c12` [GSK683281], the “%Inh” value is 0%.

Turning to `CC(=O)Nc1nc2cnc(Nc3cc(NC(=O)c4cccc(C5(C#N)CC5)c4Cl)ccc3C)nc2s1`, the “%Inh” value worked out at 0%.

Take `CCc1ccc(-c2ccc3c(c2)-c2c(cnn2C)S(=O)(=O)N3C)cc1`: the “%Inh” value came to 1%.

Consider `COCCOCCOc1cc2ncc3c4ccc(C#N)cc4[nH]c3c2cc1OC`, for which the “%Inh” value turned out to be 95.4%.

As for `Cc1ccc(C(=O)Nc2ccc(Nc3ccnc4cc(-c5nccs5)ccc34)cc2O)cc1.Cl` [GW494702], the “%Inh” value is given as 0%.

In the case of `COc1cc(Nc2nccc(N3CCC(NC(=O)c4cc5ccccc5s4)C3)n2)cc(OC)c1OC` (centres unmarked) [GSK1379760], the “%Inh” value is listed as 0%.

As for `Cl.NC(=O)c1cccc(Nc2nccc(Nc3ccc(Oc4c(Cl)cccc4Cl)c(Cl)c3)n2)c1` [GW659009], the “%Inh” value is on record as 17%.

As for `Cc1cccc(NC(=O)Nc2ccc(Oc3ncnc4ccn(C)c34)cc2)c1`, the “%Inh” value was 0%.

Consider `CNC(=O)c1ccccc1Nc1nc(Nc2ccc(N3CCOCC3)cc2)ncc1Cl.Cl` [GSK1576028], for which the “%Inh” value was 92.7%.

Turning to `COc1cc2c(cc1OCCN1CCNCC1)ncc1c3ccc(C#N)cc3[nH]c21`, the “%Inh” value worked out at 99.3%.

As to `Cc1occc1-c1ncc(OC[C@@H](N)Cc2c[nH]c3ccccc23)cc1-c1ccc2[nH]nc(C)c2c1.O=C(O)C(F)(F)F` [GSK682037], the “%Inh” value stood at 23%.
